PubChem BioAssay AID1479 (National Center for Advancing Translational Sciences (NCATS), 2009)
The campaign covered roughly 280,000 compounds. About 820 (0.29%) were called active. Not shown: some 1% with an inconclusive outcome. Many of the other results were omitted from the sample, so actives are more common in it than they were. A number with no mark means an inactive call. The call rests on the fitted dose curve; in most records, active means well fitted curve in either direction with a large enough effect; inconclusive means small, poorly fitted or top-dose-only effect; inactive means flat fitted curve, though single readings scatter.

Experiment: Total Fluorescence Counterscreen for Inhibitors of the Interaction of Thyroid Hormone Receptor and Steroid Receptor Coregulator 2
Settings: TRb/SRC2 Texas Red total fluorescence interference; series mostly up to 201 µM; fluorescence change, negative = quenching: at the top concentration
Text: NIH Molecular Libraries Probe Production Network [MLPCN]
NIH Chemical Genomics Center [NCGC]
Assay Provider: R. Kip Guy, St. Jude Children's Research Hospital
Thyroid receptor (TR) regulates many homeostatic processes including basal metabolism, cardiovascular function, body weight, and lipid trafficking. TR modulators are potential therapeutics for obesity and hyperlipidemias but current thyroid analogs have undesirable side effects, particularly cardiac stimulation. To identify inhibitors that specifically prevent the interaction of TR with the steroid receptor […] 2 (SRC2), a fluorescence polarization assay was screened. This assay detects interaction of the ligand-binding domain of human TRb with a Texas Red labeled SRC2 peptide, corresponding to a 20 amino acid region of the nuclear receptor interaction domain (Arnold et al., 2006). Total fluorescence (555 nm excitation and 632 nm emission) was measured to identify potential fluorescent and light absorbing compounds. Such compounds may be artifacts that interfere with the fluorescence polarization assay.
Arnold, L. A.; Estebanez-Perpina, E.; Togashi, M.; Shelat, A.; Ocasio, C. A.; McReynolds, A. C.; Nguyen, P.; Baxter, J. D.; Fletterick, R. J.; Webb, P.; Guy, R. K. A high-throughput screening method to identify small molecule inhibitors of thyroid hormone receptor coactivator binding. Sci STKE 2006, p 13.
NCGC Assay Protocol Summary:
For screening, 5 uL/well 0.6 uM TRb and 20 nM SRC2 Texas Red in protein buffer (20mM Tris hydrochloride, 100mM NaCl, 10% glycerol, 1mM EDTA, 0.01% NP-40, 1mM DTT, 1uM T3 and 5% DMSO) was dispensed into black solid 1536-well plates (Grenier) using a solenoid-based dispenser. Following transfer of 23 nL compound or DMSO vehicle by a pin tool, the plates were centrifuged 15 s at 1000 RPM and incubated 5 hr at ambient temperature. The plates were read by an Envision (Perkin Elmer) to detect fluorescence polarization of SRC2 Texas Red (555 nm excitation and 632 nm emission). Data were normalized to unbound (all components except TRb) and bound SRC2 Texas Red controls. Total fluorescence (TF) was calculated as follows: TF = S + 2P where S and P are fluorescence readings in the parallel and perpendicular channels, respectively.
Keywords: NIH Roadmap, MLPCN, MLI, MLSMR, qHTS, NCGC, qHTS, thyroid hormone receptor, steroid receptor coactivator, fluorescence polarization
On the % scale 0 is the no-effect control and ±100 the full control effect; potency means the concentration at half of the fitted maximal effect; tags describe the fitted curve by direction and shape or compound fluorescence and quenching.

Row | Structure (SMILES) | Potency | fluorescence change, negative = quenching
1 | CCOP(=O)(OCC)SCS(=O)(=O)C(C)(C)C | – | -3.78%
2 | CCCN(CCOc1c(Cl)cc(Cl)cc1Cl)C(=O)n1ccnc1 | inactive | –
3 | CCC(C)(C)c1ccc(O)c(C(C)(C)CC)c1 | – | -0.0155%
4 | CCOP(OCC)OCC | – | -0.876%
5 | CCCCC(=O)N/N=C/c1c(O)n(CC)c(=S)n(CC)c1=O | 0.316 µM [quencher] (active) | –
6 | O=C1NC(=O)N(c2ccccc2)C(=O)/C1=C/c1ccc([N+](=O)[O-])s1 | 44.7 µM [fluorescent] (active) | –
7 | Clc1ccc([C@@]2(Cn3cncn3)C[C@H](Br)CO2)c(Cl)c1 | – | 0.213%
8 | Fc1ccc(Oc2ccnc3cc(Cl)cc(Cl)c23)cc1 | – | -9.31%
9 | CCC/C(=N\OCC)C1=C(O)CC(CC(C)SCC)CC1=O (stereo not given) | – | -0.248%
10 | CC(C)OC(=O)Nc1ccccc1 | – | -3.86%
